Measurements as given in PubChem BioAssay (NCATS).
“And” between values parts separate entries of the source, which are not always exact repeats. Equal values may be shown once. Results filed as inconclusive are left out. Unmarked numbers belong to inactive results. The source made the active and inactive calls. Calls follow the shape of the dose curve; as a rule, active = well fitted inhibition curve with a large enough effect; inconclusive = small, poorly fitted or top-dose-only effect; inactive = flat fitted curve, though single readings scatter.

test system: KB-3-1; experiment: Cytotoxic Profiling of Annotated Libraries Using Quantitative High-Throughput Screening (AID 1296008); conditions: Five cell lines viability, CellTiter-Glo ATP luminescence, 48-72 h; max response: stronger effect = lower value; also: nearly all actives have a fitted effect of over 60% in size
Outline: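 Compounds were pin-transferred onto cells and incubated 48 or 72 hr at 37 degree Celsius, 95% humidity. CellTiter-Glo was added, plates sat 10 min at room temperature, then ATP-coupled luminescence was imaged as the viability read-out.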
% is scaled to controls: 0 for no effect and ±100 for the full control effect; potency is read from the fitted curve at half-maximal effect.

Row | SMILES | max response | Potency
1 | CCOc1ccc2c3c1O[C@H]1[C@@H](O)C=C[C@H]4[C@@H](C2)N(C)CC[C@@]341 | -8.27% | –
2 | [S]=[Sb](=[S])[S][Sb](=[S])=[S] | 2.26% | –
3 | O=C(OCCN1CCCCC1)C(O)(c1ccccc1)c1ccccc1 | 1.68% | –
4 | C[N+]1([O-])[C@@H]2CC(OC(=O)[C@H](CO)c3ccccc3)C[C@H]1[C@@H]1O[C@@H]12 (stereo partly drawn) | -17% and 5.47% | –
5 | CCC1(c2ccccc2)C(=O)NC(=O)NC1=O | 3.43% | –
6 | C/C(=C\c1csc(C)n1)[C@@H]1C[C@@H]2O[C@]2(C)CCC[C@H](C)[C@H](O)[C@@H](C)C(=O)C(C)(C)[C@@H](O)CC(=O)O1 | -86.7% | –
7 | CNC(=O)Oc1ccccc1C(=O)Nc1ccccc1 | -7.71% | –
8 | O=C1C[C@@H]2OCC=C3CN4CC[C@]56c7ccccc7N1[C@H]5[C@H]2[C@H]3C[C@H]46 (tested in a mixture with another compound) | 0.545% and 11.6% | –
9 | FC(F)OC(F)(F)C(F)Cl (stereo not drawn) | -1.37% | –
10 | CN(C)CCCCCCN(C)C (tested in a mixture with another compound) | 0.743% | –
11 | CCCCCl | -7.35% | –
12 | O=C1CCCCC1CN1CCCCC1 (stereo not drawn) | 4.12% | –
13 | O[C@H]1[C@H]2[C@H](O)CCCN2C[C@H]1O | -14% | –
14 | CC(=O)OO | 2.94% | –
15 | Oc1cc(Cl)c(Cl)cc1Cl | 0.226% | –
16 | CN[C@H]1C[C@@H](N)[C@H](O)[C@@H](O[C@@H]2O[C@H](CO)[C@H](O)[C@@H]3OC4(O[C@H]23)O[C@H](C(N)CO)[C@H](O)[C@H](O)[C@H]4O)[C@@H]1O (stereo partly drawn) | -7% and 5.21% | –
17 | CCC1(c2ccccc2)C(=O)NC(=O)N(C)C1=O (stereo not drawn) | -7.5% | –
18 | CNC(=O)OCC[N+](C)(C)C | 5.31% | –
19 | Clc1ccc(C2(Cn3cncn3)OCCO2)c(Cl)c1 | 4.69% | –

Row | SMILES | max response | Potency
20 | C[C@]12CC[C@H]3[C@@H](CCC4=C(Cl)C(=O)CC[C@@]43C)[C@@H]1CC[C@@H]2O | 3.69% | –
21 | CC(C)(C)c1cc(O)ccc1O | 3.78% and 3.98% | –
22 | O=C(CS(=O)C(c1ccccc1)c1ccccc1)NO (stereo not drawn) | -1.93% | –
23 | CCOC(=O)/C=C(C)/C=C/C[C@@H](C)CCCC(C)C | 3.85% | –
24 | C=C[C@H]1CN2CC[C@H]1C[C@H]2[C@H](OC(=O)OCC)c1ccnc2ccc(OC)cc12 | 4.99% | –
25 | CC(C)CCC(=O)O[C@H]1CC[C@H]2[C@@H]3CCC4=CC(=O)CC[C@]4(C)[C@H]3CC[C@]12C | 19.3% | –
26 | O=C(O)C(Cl)(Cl)Cl | -15.3% | –
27 | C[C@]12CCC(=O)C=C1C=C[C@@H]1[C@@H]2CC[C@@]2(C)[C@H]1CC[C@@]2(O)CCC(=O)O | 17.7% | –
28 | CCC1(c2ccccc2)C(=O)NC(=O)N(C(=O)c2ccccc2)C1=O (stereo not drawn) | -9.95% | –
29 | CN1c2ccccc2C(NCCCCCCC(=O)O)c2ccc(Cl)cc2S1(=O)=O (stereo not drawn) | -15.2% | –
30 | O=C(C[C@@H]1NCCC[C@H]1O)Cn1cnc2cc(Br)c(Cl)cc2c1=O | -0.356% | –
31 | CCCCNCC(O)c1ccc(O)cc1 (stereo not drawn) | 13.7% | –
32 | CC[C@H]1[C@@H]2C[C@H]3[C@@H]4N(C)c5ccccc5[C@]45C[C@@H](C2[C@H]5O)N3[C@@H]1O (stereo partly drawn) | -5.46% | –
33 | CC[N+](C)(CC)CCOC(=O)C(O)(c1ccccc1)c1ccccc1 | -0.181% | –
34 | CC(=O)O[C@H]1C[C@H](O[C@H]2[C@@H](O)C[C@H](O[C@H]3[C@@H](O)C[C@H](OC4CC[C@@]5(C)[C@H](CC[C@@H]6[C@@H]5CC[C@]5(C)[C@@H](C7=CC(=O)OC7)CC[C@]65O)C4)O[C@@H]3C)O[C@@H]2C)O[C@H](C)[C@H]1O[C@@H]1O[C@H](CO)[C@@H](O)[C@H](O)[C@H]1O (stereo partly drawn) | – | 206 nM (active)
35 | CCCCCCCCCC(=O)O[C@H]1CC[C@H]2[C@@H]3CCC4=CC(=O)CC[C@]4(C)[C@H]3CC[C@]12C | 0.58% | –
36 | NCC(O)c1cccc(O)c1 (stereo not drawn) | 1.34% | –
37 | CC(N)Cc1ccc(O)cc1 (stereo not drawn) | -5.37% | –
38 | O=C1OC2(c3cc(Br)c(O)cc3Oc3c2cc(Br)c(O)[c]3[Hg])c2ccccc21 (stereo not drawn) | 6.88% | –
